Screens from PubChem.
Shown is part of a subset that was picked to be rich in hits.
Hedgehog inh = blocks Sonic Hedgehog signaling | Shh-LIGHT2 Gli-luciferase reporter, 30 h | inhibition, % (concentration not given with the values) | actives 2.1% (n = 22,000) | AID 2313;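 active = mean inhibition across valid replicates above about 65%, limit read from the data; inconclusive = mean under the limit, yet half or more replicates past it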;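 note: pathway switched on by Shh-conditioned medium diluted 1 in 25 in low serum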
MITF inhib = blocks MITF activity; TRPM1 promoter luciferase, luminescence, 24 h; inhibition, % (test concentration not listed); actives 0.28% (n = 37,000); in the data active = inhibition above about 85%; inconclusive = no clear call, values can overlap the other calls; inactive = below about 68%;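 note: human melanocyte line stably carrying TRPM1 promoter luciferase reporter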
BJeLR viability = compounds reducing viability of BJeLR cells | BJeLR fibroblasts viability, CellTiterGlo ATP luminescence, 48 h; HRASV12, hTERT and SV40 LT/ST transformed | viability loss activity score, % (no concentration beside the values) | actives 0.64% (n = 30,000) | AID 2275; in the data active = viability loss activity score above about 50%; inconclusive = no clear call, values can overlap the other calls; inactive = below about 35%;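 note: higher score means fewer live cells and less ATP luminescence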
Starred values were filed as active, the others as inactive; u = inconclusive; x = no result given; ! = a repeat was not active.

SMILES	Hedgehog inh	MITF inhib	BJeLR viability
CC[C@@]12CCCN3CC[C@]4(c5cccc(OC)c5N(C(C)=O)[C@@H]4CC1)[C@H]32	-9	-2	3
CO[C@@H]1[C@H](O)[C@@H](O[C@@H]2C[C@H]3CC[C@@H]4C(CC[C@]5(C)[C@@H](C6=CC(=O)OC6)CC[C@]45O)[C@@]3(C)[C@H](O)C2)O[C@H](C)[C@@H]1O[C@@H]1O[C@H](CO)[C@@H](O)[C@H](O)[C@H]1O (some centres undefined)	-11	30	111*
CO[C@H](C)C(O)(C(=O)OCC1=CCN2CC[C@H](O)[C@@H]12)C(C)C (some centres undefined)	-68	-10	5
O=C1CCCC2C3CC(CN12)[C@@H]1CCCCN1C3 (some centres undefined)	3	-2	-8
CC(C)c1cc2c(cc1O)[C@@]1(C)CCCC(C)(C)[C@@H]1CC2O (some centres undefined)	-36	38	4
CC(=O)NCC1CCCN2CCCCC12 (centres undefined)	x	x	3
CCc1nc2ccccc2c(=O)n1-c1ccccc1Cl	-32	25	1
COC(=O)[C@@]12C(=O)C(C)C(=O)[C@]1(C)C(C)=C[C@H]1[C@]3(C)CC[C@H](OC(C)=O)C(C)(C)[C@H]3CC[C@@]12C (some centres undefined)	-10	-15	-5
O=C(CCNS(=O)(=O)c1ccccc1)Nc1ccc(Br)cc1C(=O)c1ccccc1	x	x	7
C[C@@H]1O[C@@H](OC2CCC3(C)C4CCC5(C)C(C6=CC(=O)OC6)CCC5(O)C4CC[C@H]3C2)[C@H](O)[C@H](O)[C@H]1O (some centres undefined)	18	2	101*
OC[C@H]1O[C@@H](Oc2c[nH]c3ccc(Br)c(Cl)c23)[C@H](O)[C@@H](O)[C@H]1O	3	25	-3
COc1ccc2c(c1OC)C(=O)O[C@@H]2[C@@H]1c2cc3c(cc2CCN1C)OCO3	-2	-9	-9
Cc1cc(OCC(=O)N(C)C)c2c3c(c(=O)oc2c1)CCCC3	x	-4	-8
O=C(NC(=O)c1ccccc1Cl)Nc1ccc2c(c1)S(=O)(=O)C=C2	x	x	-1
Cc1cc(-n2c(=S)[nH]c3ccccc3c2=O)ccc1Br	x	x	1
O=C(Nc1ccc2c(C(F)(F)F)cc(=O)oc2c1)c1cc(Cl)cc(Cl)c1	-23	8	-1
CC1=C(C(=O)OC(C)(C)C)C2(C(=O)Nc3ccccc32)C(C#N)=C(N)O1 (centres undefined)	x	x	-4
C[C@]12C=CC(=O)C=C1CCC1C2CC[C@]2(C)C(=O)CCC12 (some centres undefined)	-25	-12	1
C/C=C/[C@@H]1[C@H]2C[C@@H](C)CC[C@@H]2C(C)=C[C@H]1C(=O)c1c(O)c(-c2ccc(O)cc2)c[nH]c1=O	-9	20	0
O=c1c2ccccc2[nH]c(=S)n1-c1ccc(Cl)c(Cl)c1	-23	-7	3
COc1ccc(C[C@H]2NC[C@H](O)[C@H]2OC(C)=O)cc1	107*	104*	117*
COc1ccc([C@H]2Oc3c(I)c(OC)cc(OC)c3C[C@@H]2O)cc1OC	28	7	1
C[C@@H]1O[C@@H](O[C@H]2[C@H](O)[C@@H](O)[C@H](O[C@@H]3C=C4CC[C@@H]5C(CC[C@]6(C)[C@@H](c7ccc(=O)oc7)CC[C@]56O)[C@@]4(C)CC3)O[C@@H]2CO)[C@H](O)[C@H](O)[C@H]1O (some centres undefined)	-7	51	125*
C[C@H]1OC(O[C@H]2[C@@H](O)CC(O[C@H]3[C@@H](O)C[C@H](O[C@H]4CC[C@]5(C)C6CC[C@]7(C)[C@@H](C8=CC(=O)OC8)[C@@H](O)C[C@]7(O)[C@@H]6CC[C@@H]5C4)O[C@@H]3C)O[C@@H]2C)C[C@H](O)C1O (some centres undefined)	-4	23	98*
CCOCN(C(=O)CCl)c1c(C)cccc1CC	80*	99*	4
SMILES	Hedgehog inh	MITF inhib	BJeLR viability
FC(F)(F)c1ccc2c(c1)N(CCCN1CCN(CCCl)CC1)c1ccccc1S2	66*	18	3
COc1cccc(CNCCc2c[nH]c3ccccc23)c1O	x	-6	x
CCOC(=O)C1=NN(c2ccc(C)cc2)C2c3cccc4cccc(c34)C12 (centres undefined)	x	-62	-2
CO[C@H]1[C@H](O)[C@@H](O[C@H]2CC[C@]3(C=O)C4CC[C@]5(C)[C@@H](C6=CC(=O)OC6)CC[C@]5(O)C4CC[C@@H]3C2)O[C@@H](C)[C@@H]1O (some centres undefined)	-53	29	133*
C=C1[C@@H](C)[C@H]2[C@H](Cc3ccccc3)NC(=O)[C@]23[C@H](OC(C)=O)C=C[C@](C)(O)C(=O)[C@@H](C)C/C=C/[C@H]3[C@@H]1O	73*	57	20
O=C1NC(=O)C(CCc2ccncc2)(CCc2ccncc2)C(=O)N1c1ccccc1F	x	4	x
C/C=C\C(C)=C\[C@H](C)C(=O)C[C@H](O)CC1CC(=O)NC(=O)C1	53	52	-1
O=C1NC(=O)C(=C/C=C/c2ccccc2)C(=O)N1	u	87*	-11
COC(=O)CC1=C(C(=O)OC)C2(C(=O)Nc3ccccc32)C(C(=O)OC)=C(N)O1 (centres undefined)	-4	9	0
CC(Cc1c[nH]c2ccccc12)N(Cc1ccccc1)Cc1ccccc1 (centres undefined)	x	x	3
COc1ccc(/C=C/C(=O)C2C(=O)NC34CCCCC3C2c2ccccc2O4)c(OC)c1OC (centres undefined)	x	x	-7
Cn1c(CCN)nc2ccccc21	x	x	3
Cc1ccccc1OCCCn1cc(C(=O)C(C)(C)C)c2ccccc21	x	x	4
Fc1ccc(C(OCCN2CCN(C/C=C/c3ccccc3)CC2)c2ccc(F)cc2)cc1	84*	100*	-3
C/C1=C/C(=O)O[C@@H]2C[C@@H](CC[C@H](C)/C=C\CC1)O[C@@](O)([C@@H]1CSC(=O)N1)C2	102*	48	41
COc1cc2c(cc1O)C1Cc3ccc(OC)c(O)c3CN1CC2 (centres undefined)	-7	4	5
C[C@]12CC[C@H]3[C@@H](CC[C@]4(O)C[C@@H](O)CC[C@]34C=O)[C@@]1(O)CC[C@@H]2C1=CC(=O)OC1	-40	32	82*
COC[C@H]([C@@H](O)[C@@H](O)C(=O)NCC[C@@H](C)c1nc(/C=C/C[C@H]2OC3(C[C@H](O)[C@H]2C)OC([C@@H](C[C@@H](O)[C@@H](C)[C@@H](O)[C@@H](C)/C=C(C)/C(C)=C/C=C/C(C)=C\C#N)OC)[C@@H](OP(=O)(O)O)C3(C)C)co1)N(C)C (some centres undefined)	105*	65	69*
CC[C@@H]1/C=C\C=C\C[C@H](C)C(O)[C@](C)(O)C(=O)[C@H](C)C(O)[C@H](C)C(=O)[C@H](C)[C@@H](O)[C@H](C)/C=C/C(=O)O[C@H]2[C@@H](C)[C@@H](CC1)O[C@@]1(CC[C@@H](C)[C@@H](C[C@H](C)O)O1)[C@@H]2C (some centres undefined)	108*	75	-16
CC1=CC(=O)c2c(O)cccc2C1=O	97*	97*	-23
COc1ccc2c3c1O[C@H]1[C@@H](O)CC=C4[C@@H](C2)N(C)CC[C@]431	-37	-8	-2
